This is a sample that favours compounds with a hit; in the whole collection about 2.3% have one here.
UBC13 inh: UBC13 polyubiquitin chain formation inhibitors, primary screen, biochemical, TR-FRET, uHTS; inhibition, % at 20 µM; Ubiquitin-conjugating enzyme E2 N (Homo sapiens), P61088; 330,000 compounds, 0.47% hits; in the data active = inhibition above about 45%, passing the limit was not always enough
Target sequence (P61088 whole entry, looked up): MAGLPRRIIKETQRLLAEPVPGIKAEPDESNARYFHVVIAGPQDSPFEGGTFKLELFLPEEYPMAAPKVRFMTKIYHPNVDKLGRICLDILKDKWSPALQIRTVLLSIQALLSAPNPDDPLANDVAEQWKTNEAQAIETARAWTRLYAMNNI
MEKK3 PB1 HTS: modulators of MEKK3-MEK5 PB1 binding, primary screen, biochemical, wildtype MEKK3, multiplex bead flow cytometry, Alexa488-MEK5; Mitogen-activated protein kinase kinase kinase 3 (Homo sapiens), Q99759; bead-based flow cytometry, Alexa488-MEK5 binding to MEKK3; actives lie on both sides; 0 = blocked by unlabeled MEK5, 100 = vehicle; binding response (% of control), % at 10 µM; 290,000 compounds, 1.4% hits; AID 1529, 2009;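 active = binding response more than 3 SD above or below the average of its plate-row segment, actives on both sides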;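 note: Alexa488 bead fluorescence after subtracting the streptavidin-only scavenger bead signal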
MEKK2 WT-MEK5: modulators of MEK5 binding to wildtype MEKK2, primary screen, biochemical, multiplex bead flow cytometry, Alexa488-MEK5; binding response (% of control), % at 10 µM; 290,000 compounds, 1.1% hits; AID 1531, 2009; Alexa488-MEK5 binding to MEKK2 WT; actives lie on both sides; in the data active = binding response below about 67% or above about 130%
MEKK2 mut-MEK5: MEK5 binding signal on mutant MEKK2 PB1, primary screen, biochemical, multiplex bead flow cytometry, Alexa488-MEK5; Alexa488-MEK5 binding to MEKK2 mutant; percent response, % at 10 µM; 290,000 compounds, 0.35% hits; AID 1530, 2009; in the data active = percent response above about 24%, passing the limit was not always enough
MEKK2wt confirm: modulators of MEK5 binding to wildtype MEKK2, confirmation, biochemical, single concentration, multiplex bead flow cytometry; shares compounds with MEKK3 PB1 HTS; Alexa488-MEK5 binding to MEKK2 WT; actives lie on both sides; binding response (% of control), % at 10 µM; 5,900 compounds, 2.4% hits; AID 1892, 2009; in the data active = binding response below about 16% or above about 210%; inactive = in between
MEKK2mut confirm: mutant MEKK2 PB1-MEK5 binding signal retest – biochemical, single concentration, multiplex bead flow cytometry, confirmation; shares compounds with MEKK3 PB1 HTS; Alexa488-MEK5 binding to MEKK2 mutant; percent response, % at 10 µM; 5,900 compounds, 2% hits; AID 1893, 2009; in the data active = percent response mostly above about 71%, no sharp cut-off; inactive = mostly below about 38%;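 note: higher means compound restores mutant binding toward wildtype level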
MEKK3-MEK5 inh: MEKK3 wild-type PB1 binding to MEK5, inhibitors, confirmation, biochemical, bead multiplex flow cytometry, single concentration, wildtype; shares compounds with MEKK3 PB1 HTS; Alexa488-MEK5 binding to MEKK3; stronger effect = lower value; binding response (% of control), % at 10 µM; 5,900 compounds, 1.8% hits;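 active = binding response below 72% of control, or above a set upper limit, though filed actives all read lower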;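 note: 100% = DMSO only wells and 0% = binding blocked by excess unlabeled MEK5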
Numbers without * were called inactive; [ ] = another dose, or the depositor's remark.

Screening COC(=O)c1cc(NC(=O)c2ccccc2)c(=O)oc1/C=C/Nc1ccc(Oc2ccccc2)cc1 returned UBC13 inh -147.0, MEKK3 PB1 HTS 85.0, MEKK2 WT-MEK5 218.0*, MEKK2 mut-MEK5 734.0*, MEKK2wt confirm 87.0, MEKK2mut confirm -30.0 and MEKK3-MEK5 inh 73.0.
`O=C(O)CSc1nc(SCc2ccccc2Cl)nc2c1CCCC2` gave UBC13 inh 2.2, MEKK3 PB1 HTS 122.0*, MEKK2 WT-MEK5 125.0, MEKK2 mut-MEK5 10.0, MEKK2wt confirm 103.0, MEKK2mut confirm 0.0 and MEKK3-MEK5 inh 103.0.
Screening OC(COC(c1ccc(Cl)cc1)c1ccc(Cl)cc1)CN1CCc2ccccc2C1 (centres undefined) returned UBC13 inh 23.2, MEKK3 PB1 HTS 110.0, MEKK2 WT-MEK5 164.0*, MEKK2 mut-MEK5 14.0, MEKK2wt confirm 203.0, MEKK2mut confirm 63.0 and MEKK3-MEK5 inh 113.0.
`Cc1ccc(C)c(NC(=O)COC(=O)c2cc(=O)c3ccccc3o2)c1` gave UBC13 inh -1.1.
CC(Sc1nnc(-c2ccco2)n1C)C(=O)Nc1nccs1 (centres undefined) was read as UBC13 inh -9.0.
O=C(COc1ccccc1-c1ccccc1)NCc1cccc(Cl)c1 was read as UBC13 inh 8.3, MEKK3 PB1 HTS 111.0, MEKK2 WT-MEK5 147.0*, MEKK2 mut-MEK5 27.0, MEKK2wt confirm 99.0, MEKK2mut confirm -6.0 and MEKK3-MEK5 inh 99.0.
`CCOc1ccc2[nH]c3c(N4CCc5ccccc5C4)ncnc3c2c1` gave UBC13 inh 9.5, MEKK3 PB1 HTS 115.0, MEKK2 WT-MEK5 187.0*, MEKK2 mut-MEK5 42.0, MEKK2wt confirm 199.0, MEKK2mut confirm 46.0 and MEKK3-MEK5 inh 110.0.
CN1CCN(CC(O)COC(c2ccc(Cl)cc2)c2ccc(Cl)cc2)CC1 (centres undefined) was read as UBC13 inh 12.5, MEKK3 PB1 HTS 100.0, MEKK2 WT-MEK5 125.0 and MEKK2 mut-MEK5 7.0.
`COc1ccc(S(=O)(=O)N2CCCCC2)cc1NC(=O)Cc1cccc(C(F)(F)F)c1` gave UBC13 inh -3.7.
For O=C(COC(=O)c1c(Cl)cccc1Cl)Nc1ccccc1Br the results were UBC13 inh -3.9, MEKK3 PB1 HTS 117.0, MEKK2 WT-MEK5 103.0 and MEKK2 mut-MEK5 1.0.
For CCN(CC)S(=O)(=O)c1ccc(OCC(=O)NCc2ccccc2)cc1 the results were UBC13 inh 6.3, MEKK3 PB1 HTS 27.0*[inhibitor], MEKK2 WT-MEK5 38.0*[inhibitor], MEKK2 mut-MEK5 -19.0, MEKK2wt confirm 98.0, MEKK2mut confirm -4.0 and MEKK3-MEK5 inh 102.0.
For CCN1CCN(Cc2ccc(NC(=O)c3ccc(C)c(NC(=O)c4ccno4)c3)cc2C(F)(F)F)CC1 the results were UBC13 inh 8.0, MEKK3 PB1 HTS 95.0, MEKK2 WT-MEK5 96.0 and MEKK2 mut-MEK5 7.0.
CCOC(=O)c1cc2c(ccc3nc(C)c(C)c32)[nH]c1C was read as UBC13 inh 12.1, MEKK3 PB1 HTS 98.0, MEKK2 WT-MEK5 101.0 and MEKK2 mut-MEK5 0.0.
`CCOCc1c(C(=O)OCC(=O)Nc2ccc(C)c(S(=O)(=O)N(C)C)c2)oc2ccccc12` gave UBC13 inh -5.5, MEKK3 PB1 HTS 135.0*, MEKK2 WT-MEK5 110.0, MEKK2 mut-MEK5 0.0, MEKK2wt confirm 105.0, MEKK2mut confirm -2.0 and MEKK3-MEK5 inh 103.0.
For C#CCOCCOCCOCCNc1nc(N2CCN(C(=O)CCCCCCCCCCNC(=O)Cn3cc(C[C@@H](C)O)nn3)CC2)nc(N2CCN(C(=O)CCCCCCCCCCNC(=O)[C@H](CO)n3cc(CCCSC)nn3)CC2)n1 the results were UBC13 inh 17.2.
C#CCOCCOCCOCCNc1nc(N2CCN(C(=O)[C@H]([C@@H](C)CC)n3cc(CCCCN)nn3)CC2)nc(N2CCN(C(=O)[C@H](C)n3cc(CCC(=O)O)nn3)CC2)n1 was read as UBC13 inh 0.5, MEKK3 PB1 HTS 106.0, MEKK2 WT-MEK5 97.0 and MEKK2 mut-MEK5 2.0.
`CCCOC(=O)c1ccc(OCC(O)CN2CCN(C(=O)c3ccccc3)CC2)cc1` (centres undefined) gave UBC13 inh -1.8, MEKK3 PB1 HTS 109.0, MEKK2 WT-MEK5 115.0, MEKK2 mut-MEK5 27.0*, MEKK2wt confirm 101.0, MEKK2mut confirm 1.0 and MEKK3-MEK5 inh 105.0.
Screening C/C(CC(=O)Nc1ccc2c(c1)OCCO2)=N\NC(=O)COc1ccc(Cl)c(C)c1 returned UBC13 inh 11.8, MEKK3 PB1 HTS 105.0, MEKK2 WT-MEK5 103.0 and MEKK2 mut-MEK5 3.0.
`CCCCCNCC(=O)Nc1cccc(C(=O)Nc2cccc(C(F)(F)F)c2)c1` gave UBC13 inh 29.0, MEKK3 PB1 HTS 97.0, MEKK2 WT-MEK5 174.0*, MEKK2 mut-MEK5 29.0, MEKK2wt confirm 157.0, MEKK2mut confirm 20.0 and MEKK3-MEK5 inh 106.0.
For Cc1ccccc1C(=O)NCC(c1ccco1)N1CCc2ccccc2C1 (centres undefined) the results were UBC13 inh 1.5.
`COc1cc(/C=N/NC(=O)C[n+]2ccccc2)cc(OC)c1OC(C)=O` gave UBC13 inh 8.9, MEKK3 PB1 HTS 73.0*[inhibitor], MEKK2 WT-MEK5 60.0*[inhibitor], MEKK2 mut-MEK5 -30.0, MEKK2wt confirm 86.0, MEKK2mut confirm -11.0 and MEKK3-MEK5 inh 82.0.
`CC(C)c1ccc(NC(=O)COc2nnc(-c3cccs3)c(-c3cccs3)n2)cc1` gave UBC13 inh -22.4, MEKK3 PB1 HTS 143.0*, MEKK2 WT-MEK5 112.0, MEKK2 mut-MEK5 7.0, MEKK2wt confirm 92.0, MEKK2mut confirm 1.0 and MEKK3-MEK5 inh 94.0.
Screening O=C(O)C(Cc1cc(Cl)ccc1Cl)Sc1nc2ccccc2[nH]1 (centres undefined) returned UBC13 inh 0.2, MEKK3 PB1 HTS 135.0*, MEKK2 WT-MEK5 129.0, MEKK2 mut-MEK5 25.0, MEKK2wt confirm 98.0, MEKK2mut confirm -13.0 and MEKK3-MEK5 inh 96.0.
`Cc1ccc(CNC(=O)Cn2cccc2C(=O)c2ccccc2C)cc1` gave UBC13 inh 10.2, MEKK3 PB1 HTS 102.0, MEKK2 WT-MEK5 -1.0* and MEKK2 mut-MEK5 5.0.
CSCC[C@H](N)C(=O)NCC1CCC(C(=O)Nc2ccc3c(c2)OCO3)CC1 (some centres undefined) was read as UBC13 inh 2.4, MEKK3 PB1 HTS 101.0, MEKK2 WT-MEK5 100.0 and MEKK2 mut-MEK5 4.0.

Screens deposited in PubChem by several laboratories.
